A short description of assay [1]: inhibitors of TNFa-induced NFkB p65 translocation, primary screen, imaging, HUVEC, MLSMR starter and 10KST1 sets (AID 438;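 active = inhibition above 20% together with a positive visual image hit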;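 also: compound added about 3h40 before a 20 min TNFalpha stimulation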;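 as to inhibition: signal is the nuclear over cytoplasmic p65 intensity ratio per well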). To be noted: HUVEC TNFa-induced p65 nuclear translocation; cell count: measured here: nuclei count (cytotoxicity indicator), at 2.08 µM; inhibition: at 2 µM, stronger effect = higher value, 0% TNFa-plus-vehicle, 100% no-TNFa wells.
Assay [2] can be described thus: reduction of polyQ htt aggregates in cells – imaging, exon1htt(103Q)mCFP cells, high-content imaging, primary screen (AID 483;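 active = visual image review flags a hit and inhibition of aggregation exceeds 20%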;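 also: compound exposure lasted 3 days before fixation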;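 as to nuclei count: percent of the per-plate median nuclei count of sample wells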). To be noted: exon1htt(103Q)mCFP cell line, aggregate imaging, at 2 µM; inhibition of aggregation: stronger effect = higher value; nuclei count: measured here: cell count, toxicity.
A short description of assay [3]: endothelial E-selectin expression blockers – imaging, HUVEC, immunofluorescence, MLSMR starter and 10KST1 sets, primary screen (AID 487).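 As to inhibition: signal is fraction of cell area covered by stained E-selectin grains.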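 As to nuclei count: 100% = median nuclei count of all wells on the same plate.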 Conditions: HUVEC TNFalpha-induced E-selectin immunofluorescence imaging, at 2 µM; inhibition: stronger effect = higher value; nuclei count: measured here: cell number, toxicity.
For assay [4], the target named is Voltage-gated potassium channel subunit beta-2 (Rattus norvegicus) (UniProt P62483). Put plainly: inhibitors of rat Kvbeta2 reductase activity – biochemical, NADPH fluorescence, primary screen (AID 622;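 active = fluorescence slope higher than the sample average by over 3 SD, cut at about -0.22 in these data, passing the limit was not always enough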;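 also: slope of raw intensity against log time taken from 70 to 1610 s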). To be noted: recombinant KvBeta, 4-cyanobenzaldehyde reduction, at 10 µM, stronger effect = higher value.
Chain of Voltage-gated potassium channel subunit beta-2 (Rattus norvegicus) (P62483 whole entry, looked up): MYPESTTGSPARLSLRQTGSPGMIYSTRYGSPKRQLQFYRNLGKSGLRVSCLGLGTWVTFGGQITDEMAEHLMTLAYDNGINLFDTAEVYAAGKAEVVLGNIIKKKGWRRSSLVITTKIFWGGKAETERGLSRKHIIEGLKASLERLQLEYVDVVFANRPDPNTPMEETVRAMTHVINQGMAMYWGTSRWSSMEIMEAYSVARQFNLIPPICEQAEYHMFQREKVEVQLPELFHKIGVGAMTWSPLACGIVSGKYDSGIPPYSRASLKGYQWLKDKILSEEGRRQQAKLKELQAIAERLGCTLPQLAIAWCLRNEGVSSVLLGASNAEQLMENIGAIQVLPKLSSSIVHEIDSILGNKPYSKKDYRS
The target is the same in assay [5]. Put plainly: enhancers of rat Kvbeta2 NADPH turnover – biochemical, NADPH fluorescence, primary screen (AID 623;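 active = NADPH fluorescence slope more negative than the mean of all samples by about 3 SD, 99.7% confidence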;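 also: fluorescence intensity change per second fitted from 20 to 320 s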). To be noted: Recombinant KvBeta, NADPH fluorescence decrease slope, 10 min; at 10 µM; stronger effect = lower value.
Assay [6] has as its target Alpha-2C adrenergic receptor (Homo sapiens) (UniProt P18825). Put plainly: compounds altering alpha2C-coupled GIRK flux – cell-based, HEK293 alpha2C/GIRK1/2, thallium flux, primary screen (AID 624;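 active = fluorescence slope after compound addition differing from the mean of all screened samples at 99.7% confidence, in either direction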;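 also: slope of fluorescence ratio to pre-addition baseline per second over 15 to 24 s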). To be noted: thallium flux BTC fluorescence, at 10 µM, actives lie on both sides.
The nature of assay [7]: blockers of RIG-like receptor reporter activation – cell-based, Sendai virus stimulus, luciferase, 10K MLSCN set, TLR/RLR signaling modifier project, primary screen (AID 602276;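 active = inhibition at or above 50% at 10 µM; inactive = inhibition below 50%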;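 also: firefly luciferase from ISG56 promoter only with Renilla not read in this screen; 0% = Sendai virus plus DMSO and 100% = medium plus DMSO without virus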). To be noted: HEK293 RL24 IRF3 luciferase reporter, at 10 µM, stronger effect = higher value.
Assay [8] is described as follows: TLR3 IRF3 reporter activation blockers – cell-based, poly I:C stimulus, luciferase, 10K MLSCN set, primary screen (AID 602277;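 active = inhibition of the reporter signal at or above 50%; inactive = inhibition below 50%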). To be noted: HEK293-TLR3 RL24 IRF3 luciferase reporter, at 10 µM, stronger effect = higher value. In general terms: Reporter assays use an easily measured gene product as a stand-in for the process of interest.

Active and inactive are the calls of the source.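 The calls were made as follows, unless noted: active = visually confirmed hit in the image check and inhibition above 20%; inconclusive = visually confirmed hit but inhibition not above 20%; inactive = no visual hit in the image check.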

As a reminder, the inhibition is the change of the read-out against control, counted positive when it falls.

Chain of Alpha-2C adrenergic receptor (Homo sapiens) (P18825 whole entry, looked up): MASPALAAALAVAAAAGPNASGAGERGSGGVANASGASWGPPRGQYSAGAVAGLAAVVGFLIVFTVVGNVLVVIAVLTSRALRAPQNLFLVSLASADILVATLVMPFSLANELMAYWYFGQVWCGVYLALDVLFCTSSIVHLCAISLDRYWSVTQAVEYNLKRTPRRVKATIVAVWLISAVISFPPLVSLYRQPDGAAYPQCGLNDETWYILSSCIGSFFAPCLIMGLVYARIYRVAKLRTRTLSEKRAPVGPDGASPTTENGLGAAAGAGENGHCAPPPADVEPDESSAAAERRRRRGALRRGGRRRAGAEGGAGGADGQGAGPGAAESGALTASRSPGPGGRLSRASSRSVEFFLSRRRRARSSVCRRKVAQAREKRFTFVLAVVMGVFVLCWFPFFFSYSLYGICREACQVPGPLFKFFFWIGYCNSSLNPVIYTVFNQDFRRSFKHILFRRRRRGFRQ

On to `COc1ccc(C(=O)N2CCCc3ccccc32)cc1`, for which the cell count in assay [1] is 433. Besides, the inhibition in assay [1] is 2.5% (inactive); in assay [3], 4.7% (inactive); in assay [7], 7.26% (inactive); in assay [8] it was 5.78% (inactive). In assay [2], the inhibition of aggregation is -1.4% (inactive). The nuclei count is 107% in assay [2] and 110% in assay [3]. In addition, in assay [4], the fluorescence slope was -0.519 (inactive). In assay [5], the NADPH fluorescence slope was -8e-05 (inactive). In assay [6], the slope was 0.00477 (inactive).
As to `Cc1ccccc1-c1nc(Cc2ccccc2)no1`, the cell count in assay [1] was found to be 434. Besides, the inhibition was -9.1% (inactive) in assay [1], 31.1% (inactive) in assay [3], -43.9% (inactive) in assay [7] and -184% (inactive) in assay [8]. For the same compound, in assay [2], the inhibition of aggregation was 12.9% (inactive). In addition, the nuclei count worked out at 87.9% in assay [2] and 93.2% in assay [3]. Also, the fluorescence slope in assay [4] was -0.341 (inactive). Besides, the NADPH fluorescence slope in assay [5] is -3.8e-05 (inactive). The slope in assay [6] was 0.00721 (inactive).
Consider `Cc1onc(-c2ccccc2Cl)c1C(=O)Nc1cccnc1`, for which, in assay [1], the cell count turned out to be 286. The inhibition is -2.3% (inactive) in assay [1], -78.5% (inactive) in assay [3], 0.844% (inactive) in assay [7] and 32.2% (inactive) in assay [8]. The inhibition of aggregation in assay [2] is 1.8% (inactive). The nuclei count worked out at 106% in assay [2] and 148% in assay [3]. In addition, the fluorescence slope in assay [4] is -0.452 (inactive). Moreover, the NADPH fluorescence slope in assay [5] is 2.6e-05 (inactive). Besides, in assay [6], the slope is 0.00566 (inactive).
Regarding `CSC1=N/C(=C\C=C\c2cccs2)C(=O)S1`, the cell count in assay [1] is 374. Also, the inhibition in assay [1] was -11.5% (inactive); in assay [3], 0.2% (inactive); in assay [7] it was 10.5% (inactive); in assay [8], 28.8% (inactive). In assay [2], the inhibition of aggregation was -80.1% (inactive). The nuclei count in assay [2] is 106%; in assay [3], 115%. Further, the fluorescence slope in assay [4] was -0.343 (inactive). Also, in assay [5], the NADPH fluorescence slope was -4.4e-05 (inactive). The slope in assay [6] was 0.00431 (inactive).
`O=C(c1ccco1)N1CCN(c2cccc(Cl)c2)CC1`: the cell count in assay [1] turned out to be 665. For the same compound, the inhibition is -1.9% (inactive) in assay [1], 24.2% (inactive) in assay [3], -26.6% (inactive) in assay [7] and -76.9% (inactive) in assay [8]. The inhibition of aggregation in assay [2] was 5.4% (inactive). The nuclei count in assay [2] stood at 115%; in assay [3], 91.6%. In assay [4], the fluorescence slope was -0.507 (inactive). Moreover, the NADPH fluorescence slope in assay [5] was -7.7e-05 (inactive). Besides, in assay [6], the slope is 0.00406 (inactive).
Consider `O=C(NCC(c1cccnc1)N1CCOCC1)c1cccs1` (centres undefined), for which, in assay [1], the cell count amounted to 357. The inhibition in assay [1] was 9.8% (inactive); in assay [3] it was -81% (inactive); in assay [7] it was 5.49% (inactive); in assay [8], 10.9% (inactive). Further, in assay [2], the inhibition of aggregation is -3.5% (inactive). Also, the nuclei count in assay [2] was found to be 97.5%; in assay [3], 123%. The fluorescence slope in assay [4] was -0.414 (inactive). For the same compound, in assay [5], the NADPH fluorescence slope is -1.2e-05 (inactive). The slope in assay [6] is 0.00412 (inactive).
For the compound `Cn1cc(C2NC(=O)c3c(sc4c3CCCC4)N2)c2ccccc21` (centres undefined), the cell count in assay [1] came out at 561. Also, the inhibition in assay [1] is 9.2% (inactive); in assay [3], -37.2% (inactive); in assay [7], 2.79% (inactive); in assay [8], 21.2% (inactive). The inhibition of aggregation in assay [2] was 17.3% (inactive). Further, the nuclei count in assay [2] was determined as 98.8%; in assay [3] it was 112%. In assay [4], the fluorescence slope was -0.384 (inactive). Further, in assay [5], the NADPH fluorescence slope is 3.8e-05 (inactive). Moreover, the slope in assay [6] is 0.00476 (inactive).
With `COc1ccc(C2=NOC(C(=O)Nc3cc(Br)ccc3O)C2)cc1OC` (centres undefined), the cell count in assay [1] is 672. Besides, the inhibition in assay [1] was -12.2% (inactive); in assay [3], -73.1% (inactive); in assay [7], 9.82% (inactive); in assay [8], 34.8% (inactive). In assay [2], the inhibition of aggregation is -2.8% (inactive). For the same compound, the nuclei count in assay [2] was found to be 102%; in assay [3] it was 106%. Besides, the fluorescence slope in assay [4] was -0.459 (inactive). The NADPH fluorescence slope in assay [5] is -3.2e-05 (inactive). Also, in assay [6], the slope was 0.00665 (inactive).
Take `CCC1CCCCN1C(=O)CSc1nnc(-c2ccc(OC)cc2)o1` (centres undefined): the cell count in assay [1] amounted to 599. The inhibition in assay [1] was -4.4% (inactive); in assay [3] it was -27.4% (inactive); in assay [7], -5.53% (inactive); in assay [8], -21.5% (inactive). The inhibition of aggregation in assay [2] was 20.5% (inactive). Further, the nuclei count was 96.8% in assay [2] and 113% in assay [3]. Also, in assay [4], the fluorescence slope was -0.539 (inactive). In assay [5], the NADPH fluorescence slope is 3e-05 (inactive). In addition, the slope in assay [6] was 0.0067 (inactive).
With `CCOC(=O)Cn1c(=O)c(-c2ccccc2N)nc2ccccc21`, the cell count in assay [1] stood at 620. Also, the inhibition was -1.8% (inactive) in assay [1], -50.2% (inactive) in assay [3], 12.3% (inactive) in assay [7] and 33.1% (inactive) in assay [8]. The inhibition of aggregation in assay [2] was 2.1% (inactive). The nuclei count amounted to 124% in assay [2] and 116% in assay [3]. The fluorescence slope in assay [4] was -0.542 (inactive). Further, the NADPH fluorescence slope in assay [5] is -3.7e-05 (inactive). Besides, the slope in assay [6] is 0.00661 (inactive).
Take `O=C1c2ccccc2C(=O)N1CNc1ccccc1`: in assay [1], the cell count stood at 425. The inhibition is -2.7% (inactive) in assay [1], -144% (inactive) in assay [3], 7.68% (inactive) in assay [7] and -8.22% (inactive) in assay [8]. Besides, the inhibition of aggregation in assay [2] is -3.7% (inactive). For the same compound, the nuclei count in assay [2] is 112%; in assay [3] it was 118%. Besides, the fluorescence slope in assay [4] is -0.603 (inactive). For the same compound, the NADPH fluorescence slope in assay [5] was -1.7e-05 (inactive). Moreover, in assay [6], the slope was 0.00312 (inactive).
As for `Cc1ccc(SCC(=O)NCCN2C(=O)CSC2=O)c(C)c1`, the cell count in assay [1] worked out at 323. Also, the inhibition is 22.6% (inactive) in assay [1], -98.3% (inactive) in assay [3], 0.863% (inactive) in assay [7] and 35.6% (inactive) in assay [8]. Further, the inhibition of aggregation in assay [2] is -4.2% (inactive). Besides, the nuclei count worked out at 93.3% in assay [2] and 115% in assay [3]. The fluorescence slope in assay [4] was -0.422 (inactive). In addition, the NADPH fluorescence slope in assay [5] was -2.5e-05 (inactive). For the same compound, the slope in assay [6] was 0.00367 (inactive).
Consider `O=C(COc1ccccc1)N1CCN(C(=O)c2cccc(F)c2)CC1`, for which, in assay [1], the cell count worked out at 725. Besides, the inhibition in assay [1] is 1% (inactive); in assay [3] it was 7.6% (inactive); in assay [7], 8.19% (inactive); in assay [8], 29.6% (inactive). Also, in assay [2], the inhibition of aggregation is -0.2% (inactive). The nuclei count in assay [2] turned out to be 111%; in assay [3] it was 97.2%. For the same compound, the fluorescence slope in assay [4] was -0.447 (inactive). The NADPH fluorescence slope in assay [5] was -3.8e-05 (inactive). In assay [6], the slope is 0.00634 (inactive).
Regarding `CCCCCC1CC(CC(=O)O)C(=O)O1` (centres undefined), the cell count in assay [1] came out at 230. The inhibition in assay [1] is -25.6% (inactive); in assay [3], -70.3% (inactive); in assay [7], 7.61% (inactive); in assay [8], 23.6% (inactive). In addition, the inhibition of aggregation in assay [2] is 20.9% (inactive). Besides, the figures for the nuclei count in assay [2] and in assay [3] were 80.6% and 126%, respectively. In addition, the fluorescence slope in assay [4] is -0.4 (inactive). In assay [5], the NADPH fluorescence slope is -5.4e-05 (inactive). For the same compound, the slope in assay [6] is 0.00366 (inactive).
